Test results taken from PubChem BioAssay.
Calls of active or inactive are those of the source.

What was measured:
[1] = binders of probe aFSTL3 on microarray, primary screen, stem cell growth factor project, biochemical, small-molecule microarray, fluorescence 635/667 (AID 1064); settings: higher = more signal;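 also: measures binding of the biotinylated anti-FSTL3 antibody to printed compounds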
[2] = binders from COS7 lysate, DM2A8 probe, primary screen, torsin A project, cell lysate, small-molecule microarray, fluorescence 635/667 (AID 1065); settings: higher = more signal, COS7 lysate expressing mutant human TOR1A
[3] = binders of probe aFGF2 on microarray, primary screen, stem cell growth factor project, biochemical, small-molecule microarray, fluorescence 635/667 (AID 1067); settings: higher = more signal;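 also: measures binding of biotinylated aFGF2 protein to printed compounds on slides; z-score merges feature fluorescence and signal-to-noise across triplicate slides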
[4] = binders of probe aFGF10 on microarray, primary screen, stem cell growth factor project, biochemical, small-molecule microarray, fluorescence 635/667 (AID 1071); settings: higher = more signal;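 also: score merges 667 nm spot intensity and signal to noise from triplicate slides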
[5] = target: Neurogenic locus notch homolog protein 2 (Homo sapiens) (UniProt Q04721); test: Notch2 binders on small-molecule microarrays, primary screen, biochemical, small-molecule microarray, 635 nm fluorescence, stem cell growth factors (AID 1073); settings: Notch2 binding, higher = more signal
[6] = target: Pro-neuregulin-1, membrane-bound isoform (Homo sapiens) (UniProt Q02297); test: NRG1 binders on small-molecule microarrays, primary screen, psychiatric disease protein project, biochemical, small-molecule microarray, fluorescence 635/667 (AID 1075); settings: NRG1 binding, 635 nm fluorescence, higher = more signal;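 also: score combines 667 nm spot fluorescence with signal to noise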
[7] = tested on: Neuregulin-1 EGF-like domain; test: binders of neuregulin-1 EGF-like domain, primary screen, biochemical, small-molecule microarray, 635 nm fluorescence (AID 1081); settings: small-molecule microarray binding, higher = more signal;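 also: binding of the protein to compounds printed on small-molecule microarray slides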
[8] = FRG1 promoter luciferase signal modulators, primary screen, FRG1 inhibition for FSHD, cell-based, C2C12 myotubes, firefly/Renilla luciferase, luminescence (AID 1084); settings: higher = more signal, called active from +8 up or from −8 down
[9] = binders of probe aFST on microarray, primary screen, stem cell growth factor project, biochemical, small-molecule microarray, fluorescence 635/667 (AID 1086); settings: higher = more signal;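 also: score merges 667 nm fluorescence with signal-to-noise of each printed compound spot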
[10] = binders of probe aHhip on microarray, primary screen, stem cell growth factor project, biochemical, small-molecule microarray, fluorescence 635/667 (AID 1087); settings: higher = more signal;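 also: score merges spot fluorescence at 667nm with spot signal to noise ratio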
[11] = tested on: PRMT1 (protein arginine N-methyltransferase 1); test: PRMT1 binders on small-molecule microarrays, primary screen, biochemical, small-molecule microarray, 635 nm fluorescence (AID 1088); settings: small-molecule microarray binding, higher = more signal;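 also: binding of Prmt1 protein to compounds spotted on small-molecule microarray slides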
[12] = yeast growth modulation, basal conditions, primary screen, YJM789 clinical isolate, OD600, 24 h (AID 1089);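 also: growth of clinical yeast isolate S. cerevisiae YJM 789 seeded 1000 cells per well; test concentration not given here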; settings: S. cerevisiae YJM789 growth, higher = more signal, called active from +8 up or from −8 down
[13] = fission yeast growth modulation, primary screen, strain 972, OD600, 24 h, no modulator (AID 1090);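 also: basal condition with compound alone and no growth modifier present; test concentration not given here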; settings: S. pombe 972 growth, higher = more signal, called active from +8 up or from −8 down
[14] = S. cerevisiae growth modulation with rapamycin, primary screen, strain BY4716, OD600, 96 h (AID 1091); settings: higher = more signal, called active from +8 up or from −8 down; also: test concentration not given here
[15] = target: Torsin-1A-interacting protein 2 (Homo sapiens) (UniProt Q8NFQ8); test: LULL1 binders on small-molecule microarray, primary screen, cell lysate, human LULL1 lysate, 635/667 nm fluorescence (AID 1092); settings: hLULL1 lysate binding, 635 nm fluorescence, higher = more signal;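 also: probe is lysate of COS7 cells overexpressing human LULL1; score merges per-feature 667 nm fluorescence with signal-to-noise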
[16] = E. coli growth modulation, two-sided OD650, primary screen, E. coli filamentation project, strain DRC41, 24 h (AID 1093); settings: OD650, 24 h, higher = more signal, called active from +8 up or from −8 down;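 also: MC1000 strain lacking acrAB efflux and sulA so SOS filamentation is blocked; test concentration not given here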
[17] = small-molecule microarray binders of probe aLefty2, primary screen, biochemical, biotinylated probe, 635/667 nm fluorescence (AID 1094); settings: higher = more signal;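 also: score merges spot fluorescence near 667 nm with spot signal-to-noise ratio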
[18] = tested on: Noggin (protein binding on small-molecule microarray); test: Noggin binders on small-molecule microarray, primary screen, biochemical, 635/667 nm fluorescence (AID 1095); settings: 635 nm fluorescence, higher = more signal;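 also: score merges 667 nm feature fluorescence with signal to noise over triplicate slides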
[19] = target: Neurogenic locus notch homolog protein 3 (Homo sapiens) (UniProt Q9UM47); test: NOTCH3 binders on small-molecule microarray, primary screen, biochemical, 635/667 nm fluorescence (AID 1096); settings: NOTCH3 binding, 635 nm fluorescence, higher = more signal
[20] = small-molecule microarray binders of probe aEGFR, primary screen, biochemical, biotinylated probe, 635/667 nm fluorescence (AID 1097); settings: higher = more signal;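 also: probe is a biotinylated anti-EGFR antibody binding compounds printed on slides; score combines fluorescence near 667 nm and signal to noise of each spot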

Chain of Neurogenic locus notch homolog protein 2 (Homo sapiens) (Q04721 whole entry, looked up, canonical isoform): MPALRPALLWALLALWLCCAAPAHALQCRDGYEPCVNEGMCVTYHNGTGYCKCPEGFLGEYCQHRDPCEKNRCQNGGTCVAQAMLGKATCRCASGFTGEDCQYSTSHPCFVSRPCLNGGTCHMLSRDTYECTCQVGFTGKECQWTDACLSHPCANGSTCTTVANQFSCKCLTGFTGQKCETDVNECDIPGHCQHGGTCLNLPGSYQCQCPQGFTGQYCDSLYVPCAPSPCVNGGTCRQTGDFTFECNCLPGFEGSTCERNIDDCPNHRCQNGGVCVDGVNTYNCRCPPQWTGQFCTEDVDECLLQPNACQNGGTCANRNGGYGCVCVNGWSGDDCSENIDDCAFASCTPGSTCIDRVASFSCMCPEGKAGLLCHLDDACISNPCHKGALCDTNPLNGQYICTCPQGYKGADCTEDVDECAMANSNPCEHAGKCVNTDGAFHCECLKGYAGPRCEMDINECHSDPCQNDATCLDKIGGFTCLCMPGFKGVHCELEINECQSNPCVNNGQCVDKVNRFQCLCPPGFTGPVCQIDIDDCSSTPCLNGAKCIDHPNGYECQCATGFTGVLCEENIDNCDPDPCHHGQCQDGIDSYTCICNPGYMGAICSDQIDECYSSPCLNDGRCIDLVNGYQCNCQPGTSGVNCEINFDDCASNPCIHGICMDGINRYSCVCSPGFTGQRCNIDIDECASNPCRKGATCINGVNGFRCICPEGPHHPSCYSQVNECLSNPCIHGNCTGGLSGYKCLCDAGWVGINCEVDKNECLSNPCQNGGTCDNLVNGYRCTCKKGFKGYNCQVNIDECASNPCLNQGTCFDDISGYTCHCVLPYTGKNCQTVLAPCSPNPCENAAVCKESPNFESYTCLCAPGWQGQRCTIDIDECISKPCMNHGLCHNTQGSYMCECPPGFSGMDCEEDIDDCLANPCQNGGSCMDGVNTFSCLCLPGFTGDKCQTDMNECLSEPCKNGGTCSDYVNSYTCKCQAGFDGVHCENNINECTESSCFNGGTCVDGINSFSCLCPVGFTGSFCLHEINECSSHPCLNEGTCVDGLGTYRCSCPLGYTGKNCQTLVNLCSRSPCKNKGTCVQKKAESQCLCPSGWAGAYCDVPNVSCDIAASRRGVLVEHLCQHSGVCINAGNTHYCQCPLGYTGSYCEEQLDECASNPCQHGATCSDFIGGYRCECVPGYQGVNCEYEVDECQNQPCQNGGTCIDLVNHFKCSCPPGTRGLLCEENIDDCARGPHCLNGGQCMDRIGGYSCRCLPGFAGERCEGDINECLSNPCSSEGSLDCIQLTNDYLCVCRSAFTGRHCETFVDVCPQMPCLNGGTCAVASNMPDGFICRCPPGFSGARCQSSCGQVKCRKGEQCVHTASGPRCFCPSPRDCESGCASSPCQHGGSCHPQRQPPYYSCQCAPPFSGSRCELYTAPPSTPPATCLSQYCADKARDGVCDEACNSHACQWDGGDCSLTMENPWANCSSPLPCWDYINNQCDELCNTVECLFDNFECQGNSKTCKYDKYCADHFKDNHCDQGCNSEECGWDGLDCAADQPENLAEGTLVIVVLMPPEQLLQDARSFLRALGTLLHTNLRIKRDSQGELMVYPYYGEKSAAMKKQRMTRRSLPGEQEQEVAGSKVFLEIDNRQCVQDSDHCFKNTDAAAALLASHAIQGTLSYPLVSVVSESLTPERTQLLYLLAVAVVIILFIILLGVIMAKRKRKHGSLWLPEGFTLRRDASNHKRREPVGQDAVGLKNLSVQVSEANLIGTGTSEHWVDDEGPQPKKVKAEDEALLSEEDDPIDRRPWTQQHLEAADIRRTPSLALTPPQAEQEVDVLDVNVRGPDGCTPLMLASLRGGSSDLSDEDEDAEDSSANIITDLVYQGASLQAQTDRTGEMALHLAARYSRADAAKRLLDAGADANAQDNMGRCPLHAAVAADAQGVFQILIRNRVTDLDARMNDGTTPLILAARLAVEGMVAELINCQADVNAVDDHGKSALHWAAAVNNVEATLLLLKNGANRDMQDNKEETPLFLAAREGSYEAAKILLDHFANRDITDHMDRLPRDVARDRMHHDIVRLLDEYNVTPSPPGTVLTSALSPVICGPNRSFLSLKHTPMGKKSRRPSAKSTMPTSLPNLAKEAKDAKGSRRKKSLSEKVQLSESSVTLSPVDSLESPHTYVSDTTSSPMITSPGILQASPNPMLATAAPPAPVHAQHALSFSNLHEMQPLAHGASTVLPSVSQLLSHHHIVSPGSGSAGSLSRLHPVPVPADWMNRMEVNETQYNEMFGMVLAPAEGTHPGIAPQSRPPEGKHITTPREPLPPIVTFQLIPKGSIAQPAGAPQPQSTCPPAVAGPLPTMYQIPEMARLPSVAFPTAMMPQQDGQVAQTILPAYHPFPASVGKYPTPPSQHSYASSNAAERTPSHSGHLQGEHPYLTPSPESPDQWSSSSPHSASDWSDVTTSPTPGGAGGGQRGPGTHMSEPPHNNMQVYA
Chain of Torsin-1A-interacting protein 2 (Homo sapiens) (Q8NFQ8 whole entry, looked up): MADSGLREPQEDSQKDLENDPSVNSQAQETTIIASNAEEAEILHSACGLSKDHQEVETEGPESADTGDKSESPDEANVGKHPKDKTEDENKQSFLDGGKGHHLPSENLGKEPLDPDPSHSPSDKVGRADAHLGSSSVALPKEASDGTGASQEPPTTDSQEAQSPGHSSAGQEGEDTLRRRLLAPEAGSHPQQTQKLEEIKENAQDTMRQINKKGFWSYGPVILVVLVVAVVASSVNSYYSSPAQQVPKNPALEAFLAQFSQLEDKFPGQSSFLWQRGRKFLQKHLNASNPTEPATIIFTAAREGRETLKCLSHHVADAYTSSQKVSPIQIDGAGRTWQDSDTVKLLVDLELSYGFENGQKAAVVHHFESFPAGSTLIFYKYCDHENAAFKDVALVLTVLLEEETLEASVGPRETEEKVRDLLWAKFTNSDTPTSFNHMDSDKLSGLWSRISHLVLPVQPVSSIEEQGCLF
Chain of Pro-neuregulin-1, membrane-bound isoform (Homo sapiens) (Q02297 whole entry, looked up, the tested form may be a part, canonical isoform): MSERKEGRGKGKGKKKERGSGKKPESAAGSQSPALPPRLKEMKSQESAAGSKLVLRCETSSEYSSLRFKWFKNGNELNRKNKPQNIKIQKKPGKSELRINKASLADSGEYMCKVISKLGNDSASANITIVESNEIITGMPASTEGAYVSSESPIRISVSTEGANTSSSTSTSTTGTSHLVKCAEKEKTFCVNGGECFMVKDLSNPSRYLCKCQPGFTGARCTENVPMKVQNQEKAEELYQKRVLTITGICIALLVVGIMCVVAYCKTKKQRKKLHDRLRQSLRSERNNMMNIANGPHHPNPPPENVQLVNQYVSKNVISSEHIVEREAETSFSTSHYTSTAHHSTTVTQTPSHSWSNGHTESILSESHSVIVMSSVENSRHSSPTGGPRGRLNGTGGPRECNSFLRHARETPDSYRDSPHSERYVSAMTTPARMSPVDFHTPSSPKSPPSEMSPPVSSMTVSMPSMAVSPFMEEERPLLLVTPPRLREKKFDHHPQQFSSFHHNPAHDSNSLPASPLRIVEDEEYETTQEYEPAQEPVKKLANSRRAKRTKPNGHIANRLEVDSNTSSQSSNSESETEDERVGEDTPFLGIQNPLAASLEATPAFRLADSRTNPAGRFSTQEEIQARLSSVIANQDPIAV

| SMILES | composite z-score [1] | composite z-score [2] | composite z-score [3] | composite z-score [4] | composite z-score [5] | composite z-score [6] | composite z-score [7] | z-score [8] | composite z-score [9] | composite z-score [10] | composite z-score [11] | z-score [12] | z-score [13] | z-score [14] | composite z-score [15] | z-score [16] | composite z-score [17] | composite z-score [18] | composite z-score [19] | composite z-score [20] |
| --- | --- | --- | --- | --- | --- | --- | --- | --- | --- | --- | --- | --- | --- | --- | --- | --- | --- | --- | --- | --- |
| CCOC(=O)[C@H](CC(C)C)NC(=O)CCC1CC(OC(=O)NCCc2ccc(F)cc2)CC2(CCCC(COC(=O)NCc3cccc4ccccc34)O2)O1 (stereo not given in full) | -0.249 | 0.685 | -0.195 | 0.162 | 0.401 | 0.0303 | 0.76 | 1.95 (inactive) | 0.748 | -0.134 | 0.733 | -0.175 (inactive) | -0.421 (inactive) | 0.238 (inactive) | 2.16 | 0.415 (inactive) | -0.181 | 0.261 | -0.773 | -0.0995 |
| CCOC(=O)[C@H](CC(C)C)NC(=O)CCC1CC(OC(=O)NCCc2ccc(F)cc2)CC2(CCCC(COC(=O)NCCCN3CCCC3=O)O2)O1 (stereo not given in full) | -0.547 | -0.0261 | -0.0922 | 0.403 | 0.951 | -0.0939 | 0.763 | 0.404 (inactive) | -0.015 | -0.0994 | 0.838 | -0.388 (inactive) | 0.531 (inactive) | 0.0799 (inactive) | 1.26 | 0.546 (inactive) | -0.132 | 0.144 | 0.965 | -0.0208 |
| COCCNC(=O)OCC1CCCC2(CC(OC(=O)NCc3cccc4ccccc34)CC(CCC(=O)N[C@@H](C)C(=O)OC)O2)O1 (stereo not given in full) | -0.486 | 0.0192 | -0.0692 | 0.662 | 0.668 | 0.737 | 1.03 | -1.43 (inactive) | 0.311 | -0.0994 | 1.55 | 1.48 (inactive) | 1.4 (inactive) | 2.67 (inactive) | 1.29 | 0.22 (inactive) | -0.145 | 1.18 | 1.05 | -0.0978 |
| CC(C)[C@@H](OCc1ccccc1)[C@H](C)C=NO[C@@H](C)c1cn([C@H](CO)Cc2ccccc2)nn1 | -0.474 | 0.384 | 0.491 | 0.175 | 0.301 | -0.236 | -0.419 | 0.193 (inactive) | 0.155 | -0.175 | 0.195 | -2.32 (inactive) | -3.21 (inactive) | -1.14 (inactive) | 0.559 | 0.96 (inactive) | -0.186 | 0.803 | 0.543 | -0.128 |
| CC(C)CON=C1[C@H]2CCn3c(=O)n(C)c(=O)n3[C@H]2[C@H](O)[C@@H]2O[C@H]12 | -0.553 | -0.0908 | -0.136 | 0.469 | 0.493 | 0.288 | 0.157 | -0.0014 (inactive) | -0.0694 | 0.0505 | -0.117 | 0.0116 (inactive) | -0.08 (inactive) | -0.6 (inactive) | -0.0761 | 0.253 (inactive) | -0.112 | 0.757 | 0.861 | 0.006 |
| C[C@H]1CC[C@H]2C(=O)O[C@H](CO)CN2[C@@H]1c1ccc(Br)cc1 | -0.334 | 0.544 | -0.166 | 0.051 | -0.288 | -0.102 | -0.238 | 1.11 (inactive) | -0.148 | 0.2 | 0.995 | -1.57 (inactive) | -16.2 (active) | -3.33 (inactive) | 0.139 | 1.88 (inactive) | -0.141 | 0.417 | -0.811 | -0.0738 |
| CC(=O)OC[C@H]1O[C@H](CC=NO[C@H](C)c2cn([C@@H]3COC[C@H]3O)nn2)C=C[C@@H]1OC(C)=O | -0.239 | 0.0556 | -0.131 | 0.294 | 0.277 | -0.0528 | 0.422 | -0.956 (inactive) | -0.149 | -0.0673 | 0.611 | -2 (inactive) | -0.535 (inactive) | -0.277 (inactive) | -0.3 | -0.763 (inactive) | -0.23 | 0.411 | 0.212 | -0.0845 |
| COc1ccc(OC[C@H]2CN3[C@@H](CC[C@@H](C)[C@@H]3c3ccc(Br)cc3)C(=O)O2)cc1 | -0.358 | 0.722 | -0.181 | 0.243 | -0.142 | 0.165 | -0.228 | -0.539 (inactive) | -0.115 | -0.109 | 0.591 | -0.313 (inactive) | -0.237 (inactive) | 0.179 (inactive) | 0.184 | -0.915 (inactive) | -0.198 | 0.318 | -0.175 | -0.0082 |
| CCN1C(=O)[C@H]2[C@H]3[C@H](O)[C@H](O)CC(=NOC[C@@H](O)COCc4ccco4)[C@H]3CC[C@H]2C1=O | -0.905 | 2.38 | -0.318 | -1.68 | -0.886 | -0.502 | 0.456 | -0.172 (inactive) | -0.104 | 0.0578 | 1.21 | -0.0365 (inactive) | -0.258 (inactive) | -0.0439 (inactive) | 0.327 | 0.316 (inactive) | -0.339 | 1.79 | 0.0738 | -0.099 |
| CO[C@@H](C(C)C)[C@@H](C)C1OC(=O)CC1O (stereo not given in full) | -0.156 | -0.126 | -0.15 | 0.0406 | -0.402 | -0.361 | 0.625 | 0.35 (inactive) | -0.192 | -0.0193 | -0.255 | 0.0031 (inactive) | 0.0183 (inactive) | -0.582 (inactive) | 0.338 | 0.457 (inactive) | -0.161 | -0.614 | -0.716 | -0.195 |
